Measured values taken from PubChem BioAssay (NCI).
Compounds without any hit were thinned out: in the full panel of roughly 79,000, 15% have a hit. A number with no mark means an inactive call. Calls of active or inactive are those of the source. Rule as the data show it: active = growth inhibition above about 70%; inactive = the rest.

Tests used:
[1] = NCI Yeast Anticancer Drug Screen. Data for the rad52 strain (AID 147);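 also: 0% = growth of vehicle-treated control cultures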; conditions: S. cerevisiae rad52 mutant growth inhibition, stronger effect = higher value
How it was run: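 Yeast strain carrying a DNA damage repair alteration was exposed to test compounds. Growth inhibition was measured relative to vehicle-treated controls.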

[2] = NCI Yeast Anticancer Drug Screen. Data for the wt1 strain (AID 149);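 also: 0% = growth of vehicle-treated wt1 cultures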; conditions: S. cerevisiae wt1 strain (SPY 50644) growth inhibition, stronger effect = higher value
How it was run: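 Measured: growth of wt1 yeast under compound versus vehicle treatment, reported as inhibition.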

[3] = NCI Yeast Anticancer Drug Screen. Data for the rad50EPP+ strain (AID 151);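 also: 0% = growth of vehicle-treated control cultures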; conditions: S. cerevisiae rad50 mutant strain, stronger effect = higher value
How it was run: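 Yeast strain carrying rad50 alteration (rad50EPP+) exposed to compounds; growth inhibition measured relative to vehicle-treated controls.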

[4] = NCI Yeast Anticancer Drug Screen. Data for the mgt1 strain (AID 153); conditions: S. cerevisiae mgt1 mutant growth inhibition, stronger effect = higher value
How it was run: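 Yeast mgt1 strain (DNA repair/cell-cycle alteration panel) exposed to compounds; growth inhibition measured relative to vehicle-treated controls.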

[5] = NCI Yeast Anticancer Drug Screen. Data for the rad50 strain (AID 155);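 also: 0% = growth of vehicle-only cultures of the same strain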; conditions: S. cerevisiae rad50 strain growth inhibition, stronger effect = higher value
How it was run: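 Growth of the mutant yeast was measured after compound exposure and referenced to vehicle-treated cultures.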

[6] = NCI Yeast Anticancer Drug Screen. Data for the mec2-1 strain (AID 157); conditions: S. cerevisiae mec2-1 strain, stronger effect = higher value
How it was run: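 mec2-1 yeast strain, carrying an alteration in DNA damage repair or cell cycle control, was exposed to compounds; growth inhibition was measured relative to vehicle-treated controls.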

[7] = NCI Yeast Anticancer Drug Screen. Data for the rad14 strain (AID 159);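 also: 0% = growth of vehicle-treated control cultures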; conditions: S. cerevisiae rad14 strain growth inhibition, stronger effect = higher value
How it was run: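 Here, inhibition of yeast growth was measured after compound exposure, using a strain with a genetic defect in DNA damage repair and vehicle-treated cultures as the reference.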

[8] = NCI Yeast Anticancer Drug Screen. Data for the sgs1 mgt1 strain (AID 161);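 also: 0% = growth of cultures given vehicle only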; conditions: S. cerevisiae sgs1 mgt1 strain, stronger effect = higher value
How it was run: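 This yeast growth screen uses a strain with defined DNA-repair lesions; compound-treated growth is compared with vehicle-treated growth.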

[9] = NCI Yeast Anticancer Drug Screen. Data for the CLN2oe strain (AID 163);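 also: 0% = growth of vehicle-only control cultures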; conditions: S. cerevisiae CLN2oe strain, stronger effect = higher value
How it was run: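 Yeast cells carrying a defined cell-cycle control alteration were exposed to test compounds. Growth inhibition was scored against vehicle-treated control cultures.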

[10] = NCI Yeast Anticancer Drug Screen. Data for the cln2 rad14 strain (AID 165);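 also: 0% = growth equal to vehicle treated cultures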; conditions: S. cerevisiae cln2 rad14 strain, stronger effect = higher value
How it was run: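 Yeast carrying cln2 and rad14 alterations (cell cycle control and DNA damage repair) were exposed to compounds. Growth inhibition was measured against vehicle-treated controls.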

[11] = NCI Yeast Anticancer Drug Screen. Data for the bub3 strain (AID 167); conditions: S. cerevisiae bub3 mutant strain, stronger effect = higher value
How it was run: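 Whole-cell yeast assay. The mutant strain was incubated with compounds, and growth inhibition was determined by comparison with vehicle-treated cells.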

[12] = NCI Yeast Anticancer Drug Screen. Data for the wt2 strain (AID 169);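 also: 0% = growth of vehicle-treated yeast cultures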; conditions: S. cerevisiae wt2 strain growth inhibition, stronger effect = higher value
How it was run: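 Yeast cells were exposed to test compounds, and growth inhibition was measured relative to vehicle-treated controls.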

[13] = NCI Yeast Anticancer Drug Screen. Data for the mlh1 strain (AID 171);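 also: 0% = growth of vehicle-treated control cultures of the same strain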; conditions: S. cerevisiae mlh1 strain growth inhibition, stronger effect = higher value
How it was run: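 Yeast carrying a defined genetic alteration in DNA damage repair or cell cycle control were exposed to test compounds. Growth inhibition was measured relative to vehicle-treated controls.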

[14] = NCI Yeast Anticancer Drug Screen. Data for the mlh1 rad18 strain (AID 175); conditions: S. cerevisiae mlh1 rad18 strain growth inhibition, stronger effect = higher value
How it was run: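 Growth inhibition of the yeast strain was measured after compound exposure and expressed relative to vehicle-treated controls. The strain carries defined defects in DNA damage repair.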

[15] = NCI Yeast Anticancer Drug Screen. Data for the rad18 strain (AID 177); conditions: S. cerevisiae rad18 mutant growth inhibition, stronger effect = higher value
How it was run: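 Yeast carrying a defined DNA damage repair alteration were exposed to compounds. Growth inhibition was expressed relative to vehicle-treated controls.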

[16] = at 5.0 µM (retest, dose inferred, filed as 0.5)
[17] = at 50.0 µM (retest, dose inferred, filed as 5.0)

Question: Which results are given for `CCOc1ccc(N)c(S)c1`?
Answer: growth inhibition ([1]; at 1.2 µM): 1%; growth inhibition ([1]; at 3.7 µM): 3%; growth inhibition ([1]; at 11.0 µM): 10%; growth inhibition ([1]; at 33.0 µM): 79% (active); growth inhibition ([1]; at 100.0 µM): 97% (active); growth inhibition ([2]; at 1.2 µM): 0%; growth inhibition ([2]; at 3.7 µM): 4%; growth inhibition ([2]; at 11.0 µM): 7%; growth inhibition ([2]; at 33.0 µM): 38%; growth inhibition ([2]; at 100.0 µM): 97% (active); growth inhibition ([3]; at 1.2 µM): 0%; growth inhibition ([3]; at 3.7 µM): -4%; growth inhibition ([3]; at 11.0 µM): 10%; growth inhibition ([3]; at 33.0 µM): 97% (active); growth inhibition ([3]; at 100.0 µM): 96% (active); growth inhibition ([4]; at 1.2 µM): 0%; growth inhibition ([4]; at 3.7 µM): -1%; growth inhibition ([4]; at 11.0 µM): 6%; growth inhibition ([4]; at 33.0 µM): 71% (active); growth inhibition ([4]; at 100.0 µM): 98% (active); growth inhibition ([5]; at 1.2 µM): 1%; growth inhibition ([5]; at 3.7 µM): -45%; growth inhibition [5, 16]: 0%; growth inhibition ([5]; at 11.0 µM): 34%; growth inhibition ([5]; at 33.0 µM): 88% (active); growth inhibition [5, 17]: 98% (active); growth inhibition ([5]; at 50.0 µM): 93.6% (active); growth inhibition ([5]; at 100.0 µM): 97% (active); growth inhibition ([6]; at 1.2 µM): 0%; growth inhibition ([6]; at 3.7 µM): 4%; growth inhibition [6, 16]: -1%; growth inhibition ([6]; at 11.0 µM): 17%; growth inhibition ([6]; at 33.0 µM): 68%; growth inhibition [6, 17]: 96% (active); growth inhibition ([6]; at 50.0 µM): 91.3% (active); growth inhibition ([6]; at 100.0 µM): 98% (active); growth inhibition ([7]; at 1.2 µM): -2%; growth inhibition ([7]; at 3.7 µM): -7%; growth inhibition ([7]; at 11.0 µM): 1%; growth inhibition ([7]; at 33.0 µM): 54%; growth inhibition ([7]; at 100.0 µM): 98% (active); growth inhibition [8, 16]: 9%; growth inhibition [8, 17]: 97% (active); growth inhibition ([8]; at 50.0 µM): 98.2% (active); growth inhibition ([9]; at 1.2 µM): 0%; growth inhibition ([9]; at 3.7 µM): -6%; growth inhibition ([9]; at 11.0 µM): -4%; growth inhibition ([9]; at 33.0 µM): 4%; growth inhibition ([9]; at 100.0 µM): 91% (active); growth inhibition [10, 16]: 9%; growth inhibition [10, 17]: 98% (active); growth inhibition ([10]; at 50.0 µM): 97% (active); growth inhibition ([11]; at 1.2 µM): 0%; growth inhibition ([11]; at 3.7 µM): 4%; growth inhibition [11, 16]: 1%; growth inhibition ([11]; at 11.0 µM): 23%; growth inhibition ([11]; at 33.0 µM): 97% (active); growth inhibition [11, 17]: 27%; growth inhibition ([11]; at 50.0 µM): 98% (active); growth inhibition ([11]; at 100.0 µM): 96% (active); growth inhibition ([12]; at 1.2 µM): -1%; growth inhibition ([12]; at 3.7 µM): 8%; growth inhibition ([12]; at 11.0 µM): 3%; growth inhibition ([12]; at 33.0 µM): 86% (active); growth inhibition ([12]; at 100.0 µM): 97% (active); growth inhibition ([13]; at 1.2 µM): 0%; growth inhibition ([13]; at 3.7 µM): 3%; growth inhibition ([13]; at 11.0 µM): 10%; growth inhibition ([13]; at 33.0 µM): 82% (active); growth inhibition ([13]; at 100.0 µM): 98% (active); growth inhibition [14, 16]: 2%; growth inhibition [14, 17]: 98% (active); growth inhibition ([14]; at 50.0 µM): 92% (active); growth inhibition ([15]; at 1.2 µM): 1%; growth inhibition ([15]; at 3.7 µM): 0%; growth inhibition ([15]; at 11.0 µM): 9%; growth inhibition ([15]; at 33.0 µM): 85% (active); growth inhibition ([15]; at 100.0 µM): 95% (active)
